Most compounds without a hit are left out; they make up all but 10% or so of the library.
CCT chaperon mod: cytosolic chaperonin activity modulation; purified chaperonin ATPase assay, HTRF ADP detection, 30 min; activity change, % (no concentration beside the values), hits read low; actives 0.3% (n = 360,000); AID 651819; in the data active = activity change below about -30%
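TRiC (40 or 20 nM final, by batch activity) in 30 mM Tris pH 7.4, 100 mM KCl, 5 mM MgCl2, 1 mM DTT was treated with compound at 76 uM single dose, then 10 uM ATP, 30 min at 37 °C. ADP was read by HTRF Transcreener.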
Sfp inh: blocks B. subtilis Sfp PPTase activity; Potency, µM, most hits filed as inhibitors; Q9F4F7; actives 3.5% (n = 310,000); Biochemical Sfp PPTase activity, qHTS; AID 1490;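 note: the enzyme is Sfp with the accession as filed and its product quenches rhodamine fluorescence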
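Buffer: 50 mM Hepes-Na pH 7.6, 10 mM MgCl2, 0.01% Nonidet P-40, 0.01% BSA. Enzyme 15 nM, pre-exposed to compound 15 min; substrates then added and fluorescence change tracked over 30 min.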
G9a inh: G9a (human) methyltransferase inhibition | Q96KQ7 | actives 8.8% (n = 350,000) | Potency, µM (doses to about 102 µM), most hits filed as inhibitors | G9a H3K9 monomethylation, AlphaScreen, 2 h | AID 504332; note: nearly all actives have a fitted effect of over 75% in size
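Methyltransferase reactions run at room temperature for 2 h (20 nM enzyme, 500 nM biotin-H3K9 peptide, 20 uM SAM) after a 15 min compound preincubation; product detected by AlphaScreen beads and anti-H3K9me1 antibody.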
Mm-Cpn inhibitor: inhibitors of Methanococcus maripaludis chaperonin TRiC (MmCpn); purified Mm-Cpn ATPase, ADP Transcreener TR-FRET; Potency, µM (titrated, usually from 76.9 µM), hits mostly inhibitors; actives 0.031% (n = 330,000); note: nearly all actives have a fitted effect of over 80% in size
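Purified archaeal Mm-CPN (25nM final) preincubated 10 min at 37degC with compound, then 10uM ATP for 30 min at 37degC; ADP measured by HTRF Transcreener TR-FRET; buffer 30 mM TRIS pH 7.4, 100mM KCl, 5mM MgCl2, 1mM DTT.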
PLK1 PBD block: PLK1 (human) polo-box domain binding inhibition. P53350. Plk1 PBD binding of FITC phosphopeptide, fluorescence polarization. Potency, µM, actives largely listed as inhibitors. actives 2.8% (n = 360,000). AID 720504; note: series mostly up to about 57 µM; nearly all actives have a fitted effect of over 65% in size
VDR inhibitor: blocks the human vitamin D receptor. VDR-SRC2-3 peptide fluorescence polarization, 2 h. Potency, µM, most hits filed as inhibitors. P11473. actives 0.93% (n = 400,000)
Target sequence (P11473 whole entry, looked up): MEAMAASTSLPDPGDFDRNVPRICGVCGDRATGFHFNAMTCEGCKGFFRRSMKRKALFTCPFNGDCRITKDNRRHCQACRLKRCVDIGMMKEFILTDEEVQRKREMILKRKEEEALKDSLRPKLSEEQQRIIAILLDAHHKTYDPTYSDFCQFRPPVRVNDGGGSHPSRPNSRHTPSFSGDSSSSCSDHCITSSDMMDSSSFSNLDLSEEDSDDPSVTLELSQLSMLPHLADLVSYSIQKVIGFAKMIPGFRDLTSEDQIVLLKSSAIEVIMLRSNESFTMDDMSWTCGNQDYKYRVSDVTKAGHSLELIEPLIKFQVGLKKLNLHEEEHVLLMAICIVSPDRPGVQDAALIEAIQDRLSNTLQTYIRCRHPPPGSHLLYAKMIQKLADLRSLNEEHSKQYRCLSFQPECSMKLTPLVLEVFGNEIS
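The screen uses fluorescence polarization to detect compounds that interfere with recruitment of the SRC2-3 coactivator peptide to VDR; plates are read after 2 h at room temperature.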
Numbers stand for hits; [ ] = dose if it differs, or a comment. Unless noted, calls come from the whole dose curve; as a rule, active = well fitted curve in the direction sought with a large enough effect; inconclusive = small, poorly fitted or top-dose-only effect, or another doubt; inactive = no such curve, though single readings can be large; an effect the other way counts as inactive or inconclusive.

How did CN(C)c1ccc(C(CNS(=O)(=O)c2ccc(F)cc2)c2c[nH]c3ccccc23)cc1 (stereo unspecified) do in these assays?
CCT chaperon mod: inactive; Sfp inh: inactive; G9a inh: 10µM; Mm-Cpn inhibitor: inactive; PLK1 PBD block: inactive; VDR inhibitor: inactive

What do the screens show for `Cc1ccc(CNc2ccc3c(c2)ncn3C)cc1`?
CCT chaperon mod: inactive; Sfp inh: inactive; G9a inh: 0.708µM; Mm-Cpn inhibitor: inactive; PLK1 PBD block: inactive; VDR inhibitor: inactive

Results for Cc1cccc(NC(=O)CSc2nncn2C)c1 ?
G9a inh: inactive; VDR inhibitor: inactive

Results for COc1ccc(C=CC(=O)c2c(OC)cc(OC)c(OC)c2O)cc1 ?
CCT chaperon mod: inactive; PLK1 PBD block: inactive; VDR inhibitor: inconclusive

Results for CCCC[C@H](NC(=O)[C@H](CC(C)C)NC(=O)[C@@H](Cc1c[nH]c2ccccc12)NC(=O)[C@H](Cc1ccccc1)NC(=O)[C@@H](Cc1c[nH]c2ccccc12)NC(=O)[C@H](CC(N)=O)NC(=O)[C@@H](Cc1c(Cl)cccc1Cl)NC(=O)[C@@H]1CCCN1C(=O)[C@H](Cc1ccccn1)NC(=O)[C@@H]1CCCN1C(=O)[C@H](N)CCCCNC(=O)c1cccnc1)C(N)=O ?
Sfp inh: inactive; VDR inhibitor: inactive

How did Cc1ccc2c(c1)C(c1ccccc1)N(C(=O)c1ccccc1F)CC(=O)N2 (stereo unspecified) do in these assays?
G9a inh: inactive; VDR inhibitor: inactive

Results for Cc1ccc(CCNC(=O)Cn2nc(-c3ccc(C)cc3)ccc2=O)cc1 ?
G9a inh: inactive; VDR inhibitor: inactive

How did Cc1ccc2nc(-c3ccc(N4CCOCC4)cc3)c(Nc3ccccc3C)n2c1 do in these assays?
G9a inh: 13µM; VDR inhibitor: inactive

How did O=C1OC2(CCCCC2)CC2=C1C1O[C@](c3ccsc3)(Cc3c1ccc1ccccc31)O2 do in these assays?
Sfp inh: inactive; Mm-Cpn inhibitor: inactive[15.4 µM]

What do the screens show for `CCC(C)(C)n1nnnc1C(c1cc2ccc(OC)cc2[nH]c1=O)N1CCc2ccccc2C1` (stereo unspecified)?
CCT chaperon mod: inactive; Sfp inh: 4.5µM; G9a inh: 2.5µM; Mm-Cpn inhibitor: inactive; PLK1 PBD block: inconclusive; VDR inhibitor: inactive

What do the screens show for `CC(=O)NC(=S)Nc1ccc(NC(=O)COc2ccc(C(C)C)cc2)cc1`?
CCT chaperon mod: inactive; Sfp inh: inactive; G9a inh: inconclusive; Mm-Cpn inhibitor: inactive; PLK1 PBD block: inactive; VDR inhibitor: inactive

Results for COc1ccc(CCNC(=O)CN(c2ccccc2)S(=O)(=O)N(C)C)cc1OC ?
G9a inh: inactive; VDR inhibitor: inactive

How did CC(=O)Nc1ccc(S(=O)(=O)NCC(=O)NNC(=O)c2csc(N3CCOCC3)n2)cc1 do in these assays?
CCT chaperon mod: inactive; G9a inh: inconclusive; Mm-Cpn inhibitor: inactive; PLK1 PBD block: 21µM; VDR inhibitor: inactive

How did COC(=O)c1ccc2c(=O)n(NC(C)=O)c(=S)[nH]c2c1 do in these assays?
CCT chaperon mod: inactive; Sfp inh: 4µM; G9a inh: inconclusive; Mm-Cpn inhibitor: inactive; PLK1 PBD block: inactive; VDR inhibitor: inactive

Results for Clc1ccccc1Cn1c(/C=C/c2ccco2)nc2ccccc21 ?
CCT chaperon mod: inactive; Sfp inh: 50.1µM; G9a inh: 10µM; Mm-Cpn inhibitor: inactive; PLK1 PBD block: inactive; VDR inhibitor: inconclusive

Results for CCCCCCCC#Cc1ccccc1/C=N/S(=O)c1ccc(C)cc1 (stereo unspecified) ?
CCT chaperon mod: inactive; Sfp inh: 25.1µM; G9a inh: 0.794µM; Mm-Cpn inhibitor: inactive; PLK1 PBD block: 15µM; VDR inhibitor: inconclusive

What do the screens show for `Cc1ccc(C)c(OC(=O)CSc2nnc(-c3cccs3)o2)c1`?
G9a inh: inactive; VDR inhibitor: inactive

How did COc1cccc(CN2CCc3nc(N4CCN(c5ncccn5)CC4)ncc3C2)c1 do in these assays?
G9a inh: inactive[12.7 µM]; VDR inhibitor: inactive

What do the screens show for `COc1ccccc1-n1c(CNC(=O)c2ccco2)nnc1SCC(=O)Nc1ccc(F)cc1`?
CCT chaperon mod: inactive; Sfp inh: inactive; G9a inh: inactive; Mm-Cpn inhibitor: inactive; PLK1 PBD block: inactive; VDR inhibitor: inactive

Screens: PubChem, National Center for Advancing Translational Sciences (NCATS)
